Test [1] has as its system Wnt5a (protein binding on small-molecule microarray). As to the kind of experiment: small molecules binding Wnt5a protein – biophysical, small-molecule microarray, 635/667 nm fluorescence, primary screen (AID 1142).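 Further: fluorescence read at 667 nm with signal to noise per printed feature.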 The settings on record: 635 nm fluorescence, higher = more signal.
The nature of test [2]: ATP-based viability of Huh7 replicon cells – cell-based, CellTiter-Glo luminescence, basal, 48 h, cytotoxicity control for HCV replication inhibitor project, primary screen (AID 1143).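 Further: Huh7 hepatoma cells carrying a hepatitis C replication reporter with no stimulus; test concentration not given here.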 To be noted: higher = more signal, called active from +8 up or from −8 down. (A replicon is a self-replicating genome or part of one, used to study replication in cells.)
Test [3] can be described thus: Pseudomonas biofilm growth suppression – PAO1 strain, BacTiter-Glo luminescence, LB-PBS, primary screen (AID 1144). To be noted: P. aeruginosa PAO1 biofilm, 12 h, higher = more signal.
A short description of test [4]: basal CRE-LacZ reporter activity in PC12 – cell-based, unstimulated, primary screen (AID 1145). The settings on record: no forskolin, luminescence, 4.5 h, higher = more signal, called active from +8 up or from −8 down.
The nature of test [5]: forskolin-driven CRE-LacZ activity in PC12 – cell-based, CRE-LacZ reporter, forskolin-stimulated, primary screen (AID 1146).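 Further: PC12 cells with 6xCRE LacZ reporter stimulated by forskolin 10 µM; beta-galactosidase reporter signal reflecting CREB driven transcription.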 The settings on record: luminescence, 4.5 h, higher = more signal, called active from +8 up or from −8 down.
Test [6] concerns the target Streptavidin (Streptomyces avidinii) (UniProt P22629). As to the kind of experiment: compounds binding control protein streptavidin – biophysical, small-molecule microarray, 635/667 nm fluorescence, artefact control for SMM compound annotation, primary screen (AID 1147).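 Further: signal reflects streptavidin binding to arrayed compounds as a control protein.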 The settings on record: higher = more signal.
A short description of test [7]: probe aInhba binding on compound microarray – biochemical, small-molecule microarray, 635/667 nm fluorescence, primary screen (AID 1148).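 Further: score merges 667nm spot fluorescence with signal-to-noise for antibody binding to printed compounds.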 The settings on record: higher = more signal.
In test [8] the target is Torsin-1A (Homo sapiens) (UniProt O14656). As to the kind of experiment: TOR1A wild-type binding on microarray – cell lysate, small-molecule microarray, lysate, 635/667 nm, primary screen (AID 1149). To be noted: COS7 hTOR1A-WT lysate, 635 nm fluorescence, higher = more signal.
Chain of Torsin-1A (Homo sapiens) (O14656 whole entry, looked up): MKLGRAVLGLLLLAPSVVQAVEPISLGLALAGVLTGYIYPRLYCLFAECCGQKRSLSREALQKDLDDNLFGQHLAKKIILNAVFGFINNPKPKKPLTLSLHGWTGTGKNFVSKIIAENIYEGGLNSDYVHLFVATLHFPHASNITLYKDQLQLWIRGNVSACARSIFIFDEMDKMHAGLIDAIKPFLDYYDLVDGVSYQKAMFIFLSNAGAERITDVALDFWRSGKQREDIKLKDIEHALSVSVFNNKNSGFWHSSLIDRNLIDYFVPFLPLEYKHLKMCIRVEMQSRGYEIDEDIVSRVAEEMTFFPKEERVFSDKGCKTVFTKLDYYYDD
Test [9] has the same target. Briefly: torsin A mutant lysate binding on microarrays – cell lysate, small-molecule microarray, COS7 lysate, 635/667 nm fluorescence, primary screen (AID 1150).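 Further: score pools 667 nm emission and signal to noise measuring lysate protein binding.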 To be noted: COS7 hTOR1A mutant lysate, 635 nm fluorescence, higher = more signal.
The subject of test [10] is Sonic hedgehog protein (Shh). As to the kind of experiment: Sonic hedgehog microarray binding compounds – biochemical, small-molecule microarray, 635/667 nm fluorescence, primary screen (AID 1151).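 Further: Shh protein binding to compounds spotted on small-molecule microarray slides; score combines spot fluorescence intensity with signal-to-noise across triplicate slides.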 The settings on record: 635 nm fluorescence, higher = more signal.

Calls of active or inactive are those of the source. Unless noted, how the calls were made is not given here.

Chain of Streptavidin (Streptomyces avidinii) (P22629 whole entry, looked up): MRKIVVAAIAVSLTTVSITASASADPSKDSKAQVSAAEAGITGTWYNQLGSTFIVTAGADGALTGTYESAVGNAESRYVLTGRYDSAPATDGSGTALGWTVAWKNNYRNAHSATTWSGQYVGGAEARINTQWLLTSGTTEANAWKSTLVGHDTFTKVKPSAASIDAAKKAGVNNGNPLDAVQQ

Take `C#C[C@H]1Oc2ccccc2S(=O)(=O)N2CCC[C@@H]12`: the composite z-score in [1] is -0.0713; in [6], -0.14; in test [7], -0.278; in the test with Torsin-1A (Homo sapiens) [8], 0.461; with Torsin-1A (Homo sapiens) [9] it was 0.512; in test [10] it was 1.63. Moreover, the z-score in test [2] is -0.0352 (inactive); in test [3], -0.0287 (inactive); in test [4], 0.126 (inactive); in test [5] it was 1.3 (inactive).
As for `C=C[C@H](OC)[C@@H](OC(=O)Nc1ccc(SC)cc1)c1ccc(OCCO)cc1`, the composite z-score in test [1] is 0.712; in test [6] it was -0.414; in test [7], -0.123; with Torsin-1A (Homo sapiens) [8] it was 0.212; in the test with Torsin-1A (Homo sapiens) [9], 0.792; in test [10], 0.255. Also, the z-score in test [2] was -1.24 (inactive); in [3] it was -1.2 (inactive); in test [4] it was 1.55 (inactive); in [5], -0.648 (inactive).
Regarding `CN1C(=O)C2C=CC(C(O)C(C)(C)C)N(Nc3ccccc3)C2C1=O` (stereo not given), the composite z-score in [1] was 0.04; in test [6], 0.0034; in test [7], -0.157; in the test with Torsin-1A (Homo sapiens) [8], 0.392; in the test with Torsin-1A (Homo sapiens) [9], -0.419; in test [10], -0.624. Besides, the z-score is 1.07 (inactive) in [2], -0.101 (inactive) in [3], 0.24 (inactive) in test [4] and 0.124 (inactive) in test [5].
For the compound `COc1ccccc1CN1C(=O)c2ccccc2[C@](Cc2ccccc2I)(C(=O)NC2CC2)[C@@H]1c1ccc(CO)cc1`, the composite z-score was 0.811 in [1]; 0.662 in test [6]; 0.0374 in [7]; 0.427 with Torsin-1A (Homo sapiens) [8]; 0.71 with Torsin-1A (Homo sapiens) [9]; 2.06 in test [10]. In addition, the z-score in test [2] is -4.58 (inactive); in test [3], -0.0735 (inactive); in [4], 0.324 (inactive); in test [5], -0.572 (inactive).
As for `C=CCN1Cc2ccccc2C[C@]2(N=C(c3ccc(OCCCO)cc3)O[C@@H]2c2ccccc2)C1=O`, the composite z-score is 0.469 in test [1]; -0.138 in test [6]; 0.167 in [7]; 0.821 in the test with Torsin-1A (Homo sapiens) [8]; 1.15 with Torsin-1A (Homo sapiens) [9]; 1.81 in [10]. For the same compound, the z-score in [2] is -4.28 (inactive); in [3] it was -0.066 (inactive); in [4] it was 1.64 (inactive); in [5], -1.28 (inactive).
Regarding `C=CCC(OC(C)=O)[C@@H]1[C@@H](N(Cc2cc3ccccc3o2)C(=O)c2cccc3ccccc23)c2cc(OCCCO)ccc2N1C(=O)Cc1ccc2ccccc2c1` (stereo not given in full), the composite z-score was 0.0744 in test [1]; 0.435 in test [6]; -0.0589 in [7]; -0.213 with Torsin-1A (Homo sapiens) [8]; -0.146 in the test with Torsin-1A (Homo sapiens) [9]; 0.191 in test [10]. The z-score is -1.62 (inactive) in [2], 0.303 (inactive) in [3], 0.992 (inactive) in test [4] and -0.333 (inactive) in [5].
In the case of `C[N+](C)(C)CCCC[C@@H]1NC(=O)[C@H]2C[C@@H](C(=O)O)[C@@H](c3cccc(OCCO)c3)N2C1=O`, the composite z-score in test [1] came out at 1.93; in test [6], 3.77; in test [7] it was 0.893; in the test with Torsin-1A (Homo sapiens) [8], 1.95; in the test with Torsin-1A (Homo sapiens) [9], 2.13; in test [10] it was 1.4. Besides, the z-score in test [2] is 0.0605 (inactive); in test [3] it was 0.308 (inactive); in test [4], -0.138 (inactive); in [5], 0.629 (inactive).
Consider `CCCC[C@@H]1C[C@H]1[C@@H](NC(=O)c1ccccc1)c1ccc(-c2ccccc2)cc1`, for which the composite z-score was -0.0558 in [1]; 0.301 in test [6]; -0.0736 in [7]; -0.256 with Torsin-1A (Homo sapiens) [8]; -0.0118 with Torsin-1A (Homo sapiens) [9]; -1.11 in test [10]. For the same compound, the z-score in [2] was -4.35 (inactive); in test [3], 0.257 (inactive); in [4], 0.0075 (inactive); in test [5] it was 0.31 (inactive).
Take `C=C(/C(=C/C[C@@H](OC(=O)c1ccncc1)c1ccc(CO)o1)c1cc(C(=O)OC)ccc1OC)C(C)C`: the composite z-score in [1] came out at 0.569; in test [6], 0.229; in [7], 0.0633; in the test with Torsin-1A (Homo sapiens) [8], 1.24; with Torsin-1A (Homo sapiens) [9] it was 0.946; in test [10], 1.2. Moreover, the z-score is -0.82 (inactive) in test [2], -0.0553 (inactive) in test [3], 8.87 (active) in test [4] and 3.69 (inactive) in test [5].
In the case of `Cc1ccc(F)cc1S(=O)(=O)N[C@@H]1CCN(Cc2ccc(C(F)(F)F)cc2)C1`, the composite z-score in [1] is -0.192; in test [6], -0.381; in test [7], -0.208; with Torsin-1A (Homo sapiens) [8] it was -0.181; with Torsin-1A (Homo sapiens) [9], 0.319; in [10], 0.451. The z-score in test [2] is -4.39 (inactive); in test [3] it was 1.2 (inactive); in [4], 3.48 (inactive); in test [5], 0.777 (inactive).
Turning to `O=C1NC(=O)C2C1C=CC(C(O)c1cccs1)N2Nc1ccccn1` (stereo not given), the composite z-score in [1] was 0.0343; in test [6], -0.0099; in [7], -0.214; with Torsin-1A (Homo sapiens) [8], 0.484; with Torsin-1A (Homo sapiens) [9] it was 0.244; in test [10] it was -0.0541. The z-score in test [2] was 0.847 (inactive); in [3], -1.39 (inactive); in test [4], -0.712 (inactive); in [5], -1.04 (inactive).
On to `[N-]=[N+]=Nc1ccccc1[C@@H]1OC(c2ccc(OCCCO)cc2)=N[C@]1(CCS(=O)(=O)c1ccccc1)C(=O)O`, for which the composite z-score was determined as 0.301 in test [1]; 1.04 in [6]; 0.0559 in test [7]; 0.164 in the test with Torsin-1A (Homo sapiens) [8]; 0.719 in the test with Torsin-1A (Homo sapiens) [9]; 0.848 in test [10]. Besides, the z-score in [2] is -0.781 (inactive); in test [3], 1.08 (inactive); in [4], 0.0594 (inactive); in [5] it was -0.0642 (inactive).
In the case of `C=C(C(=O)CC[C@H](OC(=O)c1cccnc1)c1ccccc1OCCO)C(C)C`, the composite z-score is 1.14 in test [1]; -0.383 in test [6]; -0.168 in test [7]; 2.32 in the test with Torsin-1A (Homo sapiens) [8]; 1.54 in the test with Torsin-1A (Homo sapiens) [9]; 2.27 in [10]. The z-score is -1.13 (inactive) in [2], -0.467 (inactive) in test [3], 2.22 (inactive) in [4] and 0.716 (inactive) in [5].
Turning to `C=CCC(OC(C)=O)[C@@H]1[C@@H](N(Cc2ccc(-c3ccccc3)cc2)C(=O)c2ccc(C)cc2)c2cc(OCCCO)ccc2N1C(=O)c1ccc2ccccc2n1` (stereo not given in full), the composite z-score was -0.162 in [1]; 0.105 in test [6]; 0.173 in test [7]; -0.211 in the test with Torsin-1A (Homo sapiens) [8]; 0.115 in the test with Torsin-1A (Homo sapiens) [9]; 0.794 in [10]. For the same compound, the z-score in test [2] is -1.16 (inactive); in test [3], -1.41 (inactive); in test [4] it was 5.54 (inactive); in test [5] it was -0.523 (inactive).
For `C=CCC(OC(C)=O)[C@@H]1[C@@H](N(Cc2ccc(-c3ccccc3)cc2)C(=O)c2ccc(C)cc2)c2cc(OCCCO)ccc2N1C(=O)Cc1ccc(OC)cc1` (stereo not given in full), the composite z-score is -0.0283 in [1]; 1.36 in test [6]; -0.101 in test [7]; -0.691 with Torsin-1A (Homo sapiens) [8]; -0.0431 in the test with Torsin-1A (Homo sapiens) [9]; 0.726 in [10]. Besides, the z-score in [2] was -0.536 (inactive); in test [3] it was 0.307 (inactive); in test [4], 0.904 (inactive); in test [5], 0.429 (inactive).
For the compound `COCCOC(=O)N1C(=O)[C@@]2(c3ccccc31)[C@H](C(=O)N1CCCCCCC1)[C@H]1C(=O)O[C@H](c3ccccc3)[C@H](c3ccccc3)N1[C@@H]2c1ccccc1OCCO`, the composite z-score was determined as 1.09 in [1]; 2.79 in test [6]; 1.76 in test [7]; 1.27 in the test with Torsin-1A (Homo sapiens) [8]; 1.76 with Torsin-1A (Homo sapiens) [9]; 1.3 in test [10]. Further, the z-score was -2.56 (inactive) in test [2], -0.699 (inactive) in test [3], 0.0384 (inactive) in test [4] and 0.207 (inactive) in test [5].
Regarding `CO[C@H]1O[C@H](CO)[C@@H](OC(=O)Nc2ccc3c(c2)OCO3)[C@H](OC(=O)Nc2ccc3c(c2)OCO3)[C@H]1OC(=O)Nc1ccc2c(c1)OCO2`, the composite z-score was found to be 0.158 in test [1]; 0.697 in [6]; 0.297 in test [7]; 0.713 with Torsin-1A (Homo sapiens) [8]; 1.74 with Torsin-1A (Homo sapiens) [9]; 0.942 in test [10]. Also, the z-score in test [2] was -1.2 (inactive); in test [3], -0.416 (inactive); in [4], 1.05 (inactive); in [5], -0.808 (inactive).

Values taken from PubChem BioAssay.
